The source of these data is the supplement of paper PMC13380429.

The test system of this test is Vero E6 infected with SARS-CoV-2. Kind of test: morphology score (similarity to uninfected cells); higher = more like uninfected cells. As to conditions: 24 h.
Turning to `CCNC(=O)N1CCN(CCCC(c2ccc(F)cc2)c2ccc(F)cc2)CC1` [amperozide] (10 µM), the morphology score is -0.101. The value for `COc1ccc(N(C)c2nc(C)nc3ccccc23)cc1` [verubulin] (10 µM) was -0.0973; that for `O=C(Nc1cc(C(F)(F)F)ccc1O)Nc1cc(C(F)(F)F)ccc1O` (10 µM) was 0.119; that for `Cc1c(C)c2c(c(C)c1O)CCC(C)(C(=O)O)O2` (stereo not given) [trolox] (0.833333 µM) was 0.0965. Regarding `O=C1C2C=Nc3ccccc3C2=NN1c1ccc(Cl)cc1` (stereo not given) (10 µM), the morphology score is -0.264. As to `Fc1ccc2c(CCNCc3cccc(OCC(F)(F)C(F)F)c3)c[nH]c2c1` [idalopirdine] (10 µM), the morphology score is -0.145. The figure for `O=C(NC1(c2ccccc2)CC1)c1c(CN2CCC(N3CCCCC3)CC2)c(-c2cccc(C(F)(F)F)c2)nc2cc(Br)ccc12` (0.833333 µM) is -0.235. The value for `CC(C)CN(C[C@@H](OP(=O)(O)O)[C@H](Cc1ccccc1)NC(=O)O[C@H]1CCOC1)S(=O)(=O)c1ccc(N)cc1` [fosamprenavir] (10 µM) was -0.123; that for `OC(c1ccccc1)(c1ccccc1)C1CCNCC1` [azacyclonol] (10 µM) was -0.109. The figure for `CC(O)(P(=O)(O)O)P(=O)(O)O` [etidronic-acid] (10 µM) is 0.115; for `COCCCC/C(=N\OCCN)c1ccc(C(F)(F)F)cc1` [fluvoxamine] (10 µM) it is 0.0586.

On to `Cc1cccc(-c2nn3c(c2-c2ccnc4ccc(C(N)=O)cc24)CCC3)n1` (10 µM), for which the morphology score is 0.128. On to `O[C@H]1CC[C@H](Nc2ncc3nc(Nc4c(F)cc(F)cc4F)n([C@H]4CCOC4)c3n2)CC1` (0.833333 µM), for which the morphology score turned out to be 0.103.

Take `CNCCCC1(c2ccccc2)OC(C)(C)c2ccccc21` (stereo not given) [talopram] (10 µM): the morphology score is -0.07. The figure for `CC[C@]12CCCN3CCc4c(n(c5ccccc45)[C@@](O)(C(=O)OC)C1)[C@@H]32` [vincamine] (10 µM) is 0.0512; for `CCc1ccc(C2=CC(C)(C)Sc3ccc(C#Cc4ccc(C(=O)O)cc4)cc32)cc1` (10 µM) it is -0.0119; for `NC[C@H]1O[C@H](O[C@H]2[C@H](O)[C@@H](O[C@H]3O[C@H](CO)[C@@H](O)[C@H](N)[C@H]3O)[C@H](N)C[C@@H]2N)[C@H](O)[C@@H](O)[C@@H]1O` [kanamycin] (10 µM) it is 0.227. The figure for `CC(C)(C)C(=O)OCC(=O)[C@H]1CC[C@H]2[C@@H]3CCC4=CC(=O)CC[C@]4(C)[C@H]3CC[C@]12C` [desoxycorticosterone-pivalate] (10 µM) is 0.123. The value for `N=C(N)N` [guanidine] (0.833333 µM) was -0.293; that for `COc1ccc(CNC(=O)c2cc(-c3cncc(C)c3)ncc2-c2nccs2)nc1OC` (10 µM) was -0.0112. For the compound `Clc1ccc(C(Cn2ccnc2)OCc2ccc(Sc3ccccc3)cc2)c(Cl)c1` (stereo not given) [fenticonazole] (10 µM), the morphology score was -0.0119. The figure for `C[Se]C[C@H](N)C(=O)O` [Se-methylselenocysteine] (10 µM) is 0.107; for `c1cncc(CN2CCC(n3ncc4c(N5CCOCC5)nc(-c5ccc6[nH]ccc6c5)nc43)CC2)c1` (0.833333 µM) it is 0.491; for `COc1ccc(CCN2CCN(CCCc3ccccc3)CC2)cc1OC` [cutamesine] (10 µM) it is -0.0482.

`CC(C)N(C[C@H]1O[C@@H](n2cnc3c(N)ncnc32)[C@H](O)[C@@H]1O)[C@H]1C[C@@H](CCc2nc3cc(C(C)(C)C)ccc3[nH]2)C1` (10 µM) displayed a morphology score of 0.122.
